VACV mCherry inh: inhibitors of vaccinia virus infection (mCherry reporter signal); 310,000 tested, 0.63% active; Vaccinia virus mCherry reporter infection, fluorescence; Potency, µM (series often up to 36.5 µM), usual class: inhibitors; calls by dose curve; tested in A549 cells; note: nearly all actives have a fitted effect of over 35% in size
HCV inhibitor: inhibitors of hepatitis C virus infection. AID 651820. Potency, µM (doses to about 41.8 µM), hits mostly inhibitors. 340,000 tested, 3.4% active. Huh7.5.1 HCVcc-Cre infection, luciferase reporter, 44 h
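Compounds are dispensed onto cells plated 4 h earlier at 1,000 per well, with HCVcc-Cre virus (about 0.5 moi) added next. Following 44 h of culture, luminescent signal is measured for 15 sec after 15 min with substrate at room temperature.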
FMDV antiviral: foot and mouth disease virus antiviral activity; FMDV antiviral cell-based qHTS; Potency, µM (top dose mostly 57.9 µM), most hits filed as inhibitors; 410,000 tested, 1.2% active; calls by dose curve; tested in HEK293T cells; note: read-out not given here; nearly all actives have a fitted effect of over 45% in size
HCMV inh: human cytomegalovirus inhibition. HFF cells, HCMV-luciferase reporter, 72 h; stronger effect = lower value. activity change, negative = inhibition, % at 57.5 µM. 410,000 tested, 4.5% active. AID 1259415; in the data active = activity change below about -60%; inconclusive = no clear call, values can overlap the other calls; inactive = above about -39%
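Screen run at 2 compound doses on HFFs infected with reporter HCMV, MOI 1 PFU/cell. Luciferase activity from cell lysates at 72 h post infection gave inhibition relative to buffer-only and Salinomycin wells.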
VACV Venus inh: inhibitors of vaccinia virus (Venus reporter); Vaccinia virus Venus reporter expression, fluorescence; Potency, µM (series often up to 36.5 µM), usual class: inhibitors; 330,000 tested, 0.46% active; AID 720580; calls by dose curve; tested in A549 cells; note: nearly all actives have a fitted effect of over 30% in size
HCV inh confirm: confirmation of hepatitis C virus inhibitors | shares compounds with HCV inhibitor | 640 tested, 78% active | HCVcc-Cre infectious virus cell assay, luciferase, inhibition | Potency, µM (series often up to 41.8 µM), actives largely listed as inhibitors | AID 720575; note: nearly all actives have a fitted effect of over 80% in size
HCV cytotox: host cell cytotoxicity counter-screen for HCV inhibitors; Potency, µM (top dose mostly 41.8 µM), most hits filed as inhibitors; shares compounds with HCV inhibitor; HCV host cell line cytotoxicity counterscreen; 640 tested, 22% active; AID 720576;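 note: 44 h compound exposure; nearly all actives have a fitted effect of over 55% in size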
Large screens that a line does not name were inactive (follow-up assays come after a bar, where shown). Most compounds without a hit are left out; they make up all but 7.3% or so of the library. Unless noted, calls come from the whole dose curve; as a rule, active = well fitted curve in the direction sought with a large enough effect; inconclusive = small, poorly fitted or top-dose-only effect, or another doubt; inactive = no such curve, though single readings can be large; an effect the other way counts as inactive or inconclusive.

CCN(C(=O)COC(=O)CCn1c(C)csc1=O)c1c(N)n(Cc2ccccc2)c(=O)[nH]c1=O	none
COc1cc(/C=C/C(=O)NC2CCCCC2)cc(OC)c1OC	HCV inhibitor inconclusive | HCV inh confirm inconclusive | HCV cytotox inactive
Cc1ccc(C)c(Cn2c3ccccc3c3cnn(CC(=O)NCCCc4ccccc4)c(=O)c32)c1	none (no result: HCV inhibitor)
COc1ccccc1CNC(=O)Cc1csc(NC(=O)Nc2ccccc2OC)n1	HCV inhibitor inconclusive | HCV inh confirm 18µM | HCV cytotox inactive
COc1ccc(NC(=O)N2CC3(CCNCC3)C2)cc1	none (no result: VACV mCherry inh, HCV inhibitor, HCMV inh, VACV Venus inh)
CCCn1ccc2c(OCC(=O)Nc3ccc(C(F)(F)F)cc3)cccc2c1=O	VACV mCherry inh inconclusive, VACV Venus inh inconclusive (no result: HCV inhibitor)
CSc1nc2cc(Oc3cccc(Cl)c3Cl)c(Cl)cc2[nH]1	HCV inhibitor 7.9µM, FMDV antiviral inconclusive | HCV inh confirm inconclusive | HCV cytotox inactive
O=S(=O)(c1ccccc1)N1N=C(c2ccc(Cl)cc2)CC1c1ccco1 (configuration not stated)	HCV inhibitor inconclusive
C[C@H]1CN([C@@H](C)CO)C(=O)c2cc(NC(=O)Cc3ccccc3)ccc2O[C@H]1CN(C)Cc1ccccc1	HCMV inh inconclusive
CN(CC(=O)NCCc1ccc(S(N)(=O)=O)cc1)Cc1ccc(Cl)cc1Cl	HCV inhibitor 7.1µM, FMDV antiviral inconclusive, HCMV inh -86 | HCV inh confirm 8.9µM | HCV cytotox 18µM
COc1cccc(C(C(=O)NC2CCCC2)N2CCN(c3cc(C)nc4ccccc34)CC2)c1OC (configuration not stated)	none (no result: HCV inhibitor)
COc1cc(NC(=O)c2csc(-c3ccncc3)n2)cc(C(=O)Nc2cccc(C(F)(F)F)c2)c1	none
Cc1cccc(N/C=C/c2onc(C)c2[N+](=O)[O-])c1	none
CNc1cncc(-c2cccc(OC)c2F)n1	none (no result: HCV inhibitor)
O=C(c1cnn2c(C(F)F)cc(-c3ccccc3)nc12)N1CCc2ccccc2C1	HCV inhibitor inconclusive, FMDV antiviral inconclusive, HCMV inh inconclusive
CCN1C(=O)/C(=C\c2cccs2)C(C(=O)OC)=C1C	HCV inhibitor 4µM (no result: VACV mCherry inh) | HCV inh confirm inconclusive | HCV cytotox inconclusive
CNc1nc2cc([N+](=O)[O-])c([N+](=O)[O-])cc2nc1NC	HCV inhibitor inconclusive, FMDV antiviral inconclusive, HCMV inh -86 | HCV inh confirm 20µM | HCV cytotox inconclusive
Cc1cc(/C=C2\SC(=S)N(C)C2=O)c(C)n1-c1cccc(O)c1	VACV mCherry inh inconclusive, HCV inhibitor 4.5µM, FMDV antiviral 1.3µM, HCMV inh -92 | HCV inh confirm 25µM | HCV cytotox 25µM
C/C(=N\NC(=S)Nc1cc(S(=O)(=O)N2CCOCC2)ccc1Cl)c1ccccc1F	HCV inhibitor inconclusive, FMDV antiviral 12.6µM, HCMV inh -91.5 | HCV inh confirm 22.3µM | HCV cytotox inconclusive
COc1ccc(-c2cc(C)no2)cc1S(=O)(=O)N1CCN(c2ccc([N+](=O)[O-])cc2)CC1	HCV inhibitor 3.98µM, HCMV inh active (no result: VACV mCherry inh, VACV Venus inh) | HCV inh confirm 8.87µM | HCV cytotox 25µM
Cc1[nH]nc2c1-c1nc3ccccc3nc1C(C)(C)C2	HCV inhibitor 5.62µM, FMDV antiviral inconclusive, HCMV inh -74.3 (no result: VACV mCherry inh, VACV Venus inh) | HCV inh confirm 7.91µM | HCV cytotox inconclusive
O=C(Nc1nc(-c2ccc(Cl)s2)cs1)c1ccncc1	HCV inhibitor inconclusive, HCMV inh -77 (no result: FMDV antiviral) | HCV inh confirm 6.3µM | HCV cytotox inconclusive
COc1ccc(C(=O)NCCNc2nc3c(C)cccc3cc2C#N)cc1OC	HCV inhibitor inconclusive (no result: VACV mCherry inh, VACV Venus inh) | HCV inh confirm 18µM | HCV cytotox inactive
Cc1cccc(CN2CCN(CC(=O)NCCCN3CCN(c4ccc(F)cc4)CC3)C2=O)c1	HCV inhibitor 5.6µM, FMDV antiviral inconclusive, HCMV inh inconclusive (no result: VACV mCherry inh, VACV Venus inh) | HCV inh confirm 22µM | HCV cytotox inconclusive
CCN(CC)C(=O)CSc1nc2cc3c(cc2c(=O)n1Cc1ccc(OC)cc1)OCO3	HCV inhibitor inconclusive, HCMV inh inconclusive | HCV inh confirm 5.6µM | HCV cytotox inactive
O=C(NC1CCCc2ccccc21)c1cnn2c1NC(=C1CC1)C=C2C(F)F (configuration not stated)	none (no result: HCV inhibitor, FMDV antiviral, HCMV inh)
CCc1ccc(S(=O)(=O)NCc2ccc(C(=O)NCCN(Cc3ccccc3)C(C)C)cc2)cc1	FMDV antiviral inconclusive, HCMV inh inconclusive (no result: HCV inhibitor)
CCOC(=O)CC(=O)CSc1nc2sc(C)cc2c(=O)n1Cc1ccco1	HCV inhibitor inconclusive | HCV inh confirm 11µM | HCV cytotox inactive
CCC1CCCCN1C(=O)c1cc(COc2ccc3ncccc3c2)on1 (configuration not stated)	VACV mCherry inh inconclusive, HCV inhibitor 3.2µM, FMDV antiviral inconclusive, HCMV inh -91 | HCV inh confirm 1.8µM | HCV cytotox 3.1µM
CCn1c(=NC(=O)c2ccc(S(=O)(=O)N3CCCC3)cc2)sc2cc(Br)ccc21	none (no result: HCV inhibitor)
O=C(Nc1ncc(Cc2ccc(SC(F)F)cc2)s1)c1ccccc1	VACV mCherry inh inconclusive, HCV inhibitor inconclusive, HCMV inh inconclusive | HCV inh confirm 14.1µM | HCV cytotox 28µM
COc1cccc(CNS(=O)(=O)c2cnc(N)nc2)c1	none (no result: HCV inhibitor)
Cc1cc(SCC(=O)c2ccccc2)n2ncc(-c3ccccc3)c2n1	HCV inhibitor inconclusive (no result: VACV mCherry inh, VACV Venus inh) | HCV inh confirm inconclusive | HCV cytotox inactive
Cc1cc(NC(=O)CSc2ccc(F)cc2)no1	HCMV inh inconclusive (no result: VACV mCherry inh, VACV Venus inh)
CC(C)(CO)Nc1nc(N2CCCC2)nc(N2CCCC2)n1	HCV inhibitor inconclusive (no result: VACV mCherry inh, VACV Venus inh)
COc1ccc(S(=O)(=O)N(C)C)cc1NC(=O)C1CCN(c2ncnc3sc(C)c(C)c23)CC1	HCV inhibitor 8.91µM, FMDV antiviral inconclusive, HCMV inh inconclusive (no result: VACV mCherry inh, VACV Venus inh) | HCV inh confirm 8.87µM | HCV cytotox inconclusive
COc1cc(/C=C2\C=Cc3ccccc32)cc(OC)c1OC	none (no result: HCV inhibitor, FMDV antiviral, HCMV inh)
C[C@@H]1CN([C@@H](C)CO)C(=O)c2cc(C#CCN(C)C)cnc2O[C@H]1CN(C)Cc1ccc2c(c1)OCO2	none (no result: HCV inhibitor)
COc1ccc(Nc2nc(-c3ccc(OC)cc3)cs2)cc1	none (no result: VACV mCherry inh, VACV Venus inh)
O=C(N/N=C\c1cccc(F)c1)c1ccc(-c2ccccc2)cc1	none
CCN(C[C@H]1N[C@@](C)(C(=O)OC)[C@H]2C(=O)N(C)C(=O)[C@@H]12)C(=O)Nc1ccc(C(F)(F)F)cc1	HCV inhibitor inconclusive
CC(=O)Nc1cccc(NC(=O)CSc2ccc(-c3sc(-c4ccccc4)nc3C)nn2)c1	VACV mCherry inh inconclusive (no result: HCV inhibitor)
COc1ccc([N+](=O)[O-])cc1NC(=O)CSc1ccc2ccccc2c1	HCV inhibitor inconclusive, HCMV inh inconclusive | HCV inh confirm 12.5µM | HCV cytotox inconclusive
c1ccc(-c2nn(-c3ccccc3)[n+](-c3ccccc3)n2)cc1	HCV inhibitor 3.16µM, FMDV antiviral inconclusive, HCMV inh -95.0 | HCV inh confirm 25µM | HCV cytotox inconclusive
Cc1cccc(CSCCNC(=O)C2CCN(S(=O)(=O)Cc3ccccc3)CC2)c1	none (no result: HCV inhibitor)
COC(=O)c1ccc(NC(=O)c2cc3cc(C)ccc3n2C)cc1	none (no result: HCV inhibitor)

Bioassay records (PubChem)
